From PubChem
SENP8 block-1 – inhibitors of human SENP8 protease. purified SENP8, Z-RLRGG-aminoluciferin cleavage, luminescence. inhibition, % at 10 µM. hit rate 1.2% among 330,000. Q96LD8; in the data active = inhibition above about 50%
Target sequence (Q96LD8 whole entry, looked up): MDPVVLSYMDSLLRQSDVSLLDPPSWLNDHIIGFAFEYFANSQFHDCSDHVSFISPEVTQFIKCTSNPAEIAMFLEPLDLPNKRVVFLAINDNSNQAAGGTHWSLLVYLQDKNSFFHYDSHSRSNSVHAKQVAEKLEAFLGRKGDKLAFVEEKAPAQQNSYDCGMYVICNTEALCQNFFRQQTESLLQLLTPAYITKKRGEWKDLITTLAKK
SENP7 inh – SENP7 protease inhibition | recombinant SENP7, Z-RLRGG-aminoluciferin luminescence, 40 min | AID 434973 | hit rate 1.5% among 330,000 | inhibition, % at 5 µM | Q9BQF6;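 active = inhibition above about 50% at the single test dose, limit read from the data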;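 also: plate controls were DMSO with enzyme for no effect and no enzyme buffer wells for full effect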
Target sequence (Q9BQF6 706-1050 limits assumed): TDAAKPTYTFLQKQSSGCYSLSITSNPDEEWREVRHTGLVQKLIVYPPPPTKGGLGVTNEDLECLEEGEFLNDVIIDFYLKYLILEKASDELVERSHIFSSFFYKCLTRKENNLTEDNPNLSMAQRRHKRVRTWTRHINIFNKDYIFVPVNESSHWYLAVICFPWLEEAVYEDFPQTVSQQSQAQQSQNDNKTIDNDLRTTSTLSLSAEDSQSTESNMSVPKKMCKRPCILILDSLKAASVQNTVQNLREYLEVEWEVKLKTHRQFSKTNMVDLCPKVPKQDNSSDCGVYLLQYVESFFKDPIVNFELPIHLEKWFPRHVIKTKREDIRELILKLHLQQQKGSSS
SENP8 block-2 – blocks human SENP8 cleavage of Nedd8 substrate; inhibition, % at 20 µM; recombinant SENP8, Nedd8 substrate fluorescence; hit rate 0.64% among 360,000; in the data active = inhibition mostly above about 40%, no sharp cut-off; inactive = mostly below about 27%
SENP6 block – inhibitors of human SENP6 protease; AID 2599; inhibition, % at 10 µM; Q9GZR1; Recombinant SENP6 catalytic domain, aminoluciferin luminescence; hit rate 1.8% among 330,000;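 active = inhibition above about 50% at the single tested dose, limit read from the data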;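 also: plate controls were DMSO wells with enzyme for no effect and DMSO wells lacking enzyme for full effect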
AHR activator – activates the human aryl hydrocarbon receptor; activation, % at 5 µM; AHR-responsive luciferase reporter cells, luminescence; P35869; hit rate 2.5% among 320,000; in the data active = activation above about 47%;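 also: 0% = vehicle wells and 100% = reference agonist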
EBI2 block – antagonists of human EBI2 receptor. AID 651636. EBI2 beta-arrestin recruitment, luminescence, 7a,25-OHC stimulated. P32249. hit rate 0.81% among 360,000. inhibition, % at 5 µM; in the data active = inhibition above about 38%;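 also: enzyme fragment complementation signal reports receptor beta-arrestin coupling in cells; 0% = agonist plus DMSO wells and 100% = wells without agonist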
Active calls of the source: *; i = inactive; x = no result given. Sampled rows, rich in hits. Any-hit rate of the full collection: about 5%.

SMILES	SENP8 block-1	SENP7 inh	SENP8 block-2	SENP6 block	AHR activator	EBI2 block
CCOC(=O)[C@@H]1[C@H]2COc3cc(OC)ccc3[C@@H]2N2C(=O)N(c3ccc(F)cc3)C(=O)[C@@]12C	-8	-7	4	-7	1	-1
Cc1ccc(-c2ccc(/C=N/NC(=S)Nc3ccccc3)o2)cc1[N+](=O)[O-]	0	4	23	20	26	37
COc1cccc(NC(=O)c2cccc(C(=O)Nc3cccc(OC)c3)c2)c1	4	5	5	16	7	3
Cc1cccc2sc(NC(=O)c3ccc(Cl)s3)nc12	8	23	-376	34	48*	5
O=C(c1ccc(C(F)(F)F)cc1)N1CCN(S(=O)(=O)c2ccc3c(c2)OCCCO3)CC1	-7	14	4	-12	0	51*
O=C(Nc1nnc(CCS(=O)(=O)c2ccc3ccccc3c2)s1)c1ccc([N+](=O)[O-])cc1	2	6	10	-16	3	-13
O=[N+]([O-])c1ccccc1C=NNC(=S)NN=Cc1ccccc1[N+](=O)[O-]	x	x	34	x	x	19
Cc1ccc(C(=O)O/N=C(\N)c2ccc(Br)cc2)cc1	-9	19	13	10	-6	4
O=C(Nc1ccc(F)cc1)N1CCc2ccccc2C1	-4	12	8	11	69*	-5
CC(C)CC(C(=O)NC(C)(C)C)N(Cc1cccs1)C(=O)c1snc(C(N)=O)c1N (stereo unspecified)	-12	-10	-406	-4	2	15
COc1ccc(Cl)cc1-c1nc(-c2ccncc2)no1	-8	2	-25	-12	25	7
CN1CCN(c2ccccc2NC(=O)c2ccc(-c3ccc(Cl)c(Cl)c3)o2)CC1	1	6	-27	-9	63*	15
CSc1cccc(NC(=O)Nc2nc3c(C)cccc3s2)c1	-12	-8	15	0	119*	19
Cc1cccc(-c2nc(Nc3ccc(N4CCOCC4)cc3)c3ccccc3n2)c1	-5	-5	-7	5	56*	0
Cc1ccc(-c2csc3nc(C)n(N)c(=O)c23)o1	-11	-10	-6	-2	55*	-7
CCOC(=O)CN1CC23C=CC(O2)C(C(=O)Nc2ccc4c(c2)OCO4)C3C1=O (stereo unspecified)	0	0	16	-16	70*	-2
COc1cccc2c1nc(C)c1cc(C)oc12	-11	-22	-13	-19	62*	0
COc1cccc(C=Nc2cc(C)cc(C)c2)c1O	-1	8	2	-16	0	-10
CC1CC(=O)N(CC(=O)NCc2ccc(F)cc2)c2ccccc2S1(=O)=O (stereo unspecified)	7	10	18	-4	1	-15
O=C(Nc1cccc(-c2ccc(N3CCOCC3)nn2)c1)c1ccccc1Cl	6	26	-7	23	-7	1
O=C(Nc1ncc2c(n1)-c1ccccc1CC2)c1ccc(Cl)cc1	5	2	-200	-9	75*	-13
COc1ccc(/C=N/NC(=O)C(O)(c2ccccc2)c2ccccc2)cc1OC	1	-6	3	-13	1	0
Cc1cccc(C2=NNC(=O)C(c3ccc(Cl)cc3)C2)c1 (stereo unspecified)	5	-1	-3	13	3	24
O=c1c2cc(Cl)ccc2nc(-c2ccc(Cl)c(Cl)c2)n1O	15	9	-19	59*	24	-7
O=C1C=C(O)CC(c2ccc(Cl)cc2)C1 (stereo unspecified)	-2	-6	11	-4	-1	-13
SMILES	SENP8 block-1	SENP7 inh	SENP8 block-2	SENP6 block	AHR activator	EBI2 block
O=C(CSc1ccc(-c2nc3ccccc3[nH]2)cn1)Nc1ccc2c(c1)OCCO2	-12	-6	-113	-21	5	11
O=[N+]([O-])c1ccc(Sc2nc3ccccc3o2)c([N+](=O)[O-])c1	1	-6	12	24	6	-53
CCOc1ccc(NC(=O)CSc2nnc(-c3cc(C)[nH]n3)n2N)cc1	4	-4	2	9	4	-7
COc1ccccc1S(=O)(=O)Cc1ccc(C(=O)NCCN2CCCCCC2)o1	-1	-1	18	-3	47*	-8
CCCCNc1c([N+](=O)[O-])c(=O)n(C)c2ccccc12	6	0	11	-13	14	-9
CCc1ccc(S(=O)(=O)/N=C2\C=C(Nc3ccc(C(=O)O)cc3)C(=O)c3ccccc32)cc1	94*	63*	44*	92*	13	-8
CC(=O)OCCCNc1cc(Sc2ccc(Cl)cc2)c2nonc2c1[N+](=O)[O-]	x	x	17	x	2	68*
O=C(COc1ccccc1[N+](=O)[O-])Nc1ccc2c(c1)OCO2	-5	3	4	-16	46	-3
c1ccc2sc(N3CCN(Cc4nnnn4CC4CCCO4)CC3)nc2c1 (stereo unspecified)	-5	-16	20	-10	5	7
O=C(CCN1CCOCC1)NNC(=O)c1ccc(Cl)c([N+](=O)[O-])c1	8	3	12	-9	-1	2
CCc1cc(C(=O)Nc2ccc(OC)nc2)sc1C	-10	-5	7	-15	20	-4
CCOC(=O)c1c(C)[nH]c(C(=O)OCC(=O)Nc2sccc2C(N)=O)c1C	-6	-6	-17	-8	53*	-33
C/C(=N/OC(=O)c1ccc(Cl)cc1Cl)c1oc(C)nc1C	83*	87*	21	90*	2	-4
COc1ccc(Nc2nc(-c3ccccc3)nc3ccccc23)cc1	1	-1	-78	-19	7	-21
O=C(Nc1ccccc1C(=O)Nc1ccc(F)cc1)c1ccco1	-3	2	1	-8	172*	-17
S=C(NCCCn1ccnc1)Nc1cccc(Cl)c1	3	4	15	3	49*	4
Oc1ccc(Cl)cc1C=Nc1ccc2c3c(cccc13)CC2	-6	0	-279	6	49*	-15
COc1cccc(OC)c1-c1nn2c(-c3cc(-c4ccccc4)n[nH]3)nnc2s1	13	14	19	-101	94*	-5
CCOc1ccccc1NC(=O)NNC(=O)c1ccc2ccccc2c1	0	4	5	-19	49*	-21
Cc1ccccc1-c1cccc([C@@H]2C[C@H]3[C@H](CON3C)CN2S(=O)(=O)c2ccccc2C)c1	x	x	7	x	x	9
CC(=O)Oc1cc(O)c2c(=O)c(OC(C)=O)c(-c3ccc(OC(C)=O)c(OC(C)=O)c3)oc2c1	8	-2	40*	3	26	-1
O=C1c2ccccc2-c2nc3ncnn3c(-c3ccccc3Cl)c21	3	4	17	-1	56*	-7
COc1ccc(N(/N=C2\Sc3ccccc3C2=O)C(C)=O)cc1	x	x	52*	x	x	28
O=C(N/N=C/C(Cl)=C/c1ccccc1)c1ccccn1	-12	5	-12	-38	7	-10
COC(=O)Cc1ccc(NC(=S)NNC(=O)C2CC2)cc1	6	4	37	11	4	-3
O=C(CCC(=O)Nc1cccnc1)Nc1cccnc1	-4	6	8	-16	1	-2
Cc1cc(C)nc(/N=C(\N)N2CCc3ccccc32)n1	4	4	33	-11	54*	-1
